One test deals with Klebsiella pneumoniae. The following applies: Concentration 32 ug.mL-1;; ASSAY_TEST Inhibition of Bacterial Growth; detection method Absorption (OD600); MEDIA CAMHB; plate type 384well; NBS; CORNING #3640; time 18 hr.
A further test relates to Candida albicans. The following applies: Concentration 32 ug.mL-1; ASSAY_TEST Inhibition of Fungal Growth; detection method Absorption (OD530).
A further test has as its system Cryptococcus neoformans. The following applies: Concentration 32 ug.mL-1; ASSAY_TEST Inhibition of Fungal Growth; detection method Resazurin; Absorption (OD600-OD570); plate type 384well; NBS; CORNING #3640.

The results in this text go back to ChEMBL document CHEMBL4513146, “CO-ADD screening of Karazin Kharkiv National University (Ukraine) compounds”.

Structures are written as SMILES. Potency and affinity values are given separately.

What is called Inhibition is the drop in the measured response relative to a control, in per cent. In the case of `O=C(CSc1nnc2c(=O)n(-c3cccc(F)c3)ccn12)N1CCN(c2ccc(F)cc2)CC1`, the Inhibition in the test with Klebsiella pneumoniae is reported as 10.19%; in the test on Candida albicans, 2.58%; in the test on Cryptococcus neoformans, -3.61%.
`Cc1cc2nn(CC(=O)Nc3cc(F)ccc3C)c(=O)n2c(Nc2ccc(F)c(C)c2)n1`: the Inhibition is on record as 15.58% in the test with Klebsiella pneumoniae, 4.23% in the test on Candida albicans and -9.62% with Cryptococcus neoformans.
In the case of `Cc1ccc(-c2ccc3nn(CC(=O)Nc4ccc(Br)cc4F)c(=O)n3n2)cc1`, the Inhibition in the test with Klebsiella pneumoniae is 9.08%; in the test on Candida albicans it was 3.52%; in the test with Cryptococcus neoformans, -13.83%.
Take `Cc1ccc(-c2ccc3nn(Cc4nc(-c5ccc(Cl)cc5)no4)c(=O)n3n2)cc1`: the Inhibition was 0.33% with Klebsiella pneumoniae, 7.26% with Candida albicans and -7.02% in the test with Cryptococcus neoformans.
The matching figures for `O=C(Cn1nc2c3sc(N4CCCC4)nc3ncn2c1=O)Nc1cccc(Br)c1`: 18.9%, 3.98% and -10.95%.
The corresponding values for `Cc1cccc(Cn2nc3n(CCc4ccccc4)c(=O)c4sccc4n3c2=O)c1` are 3.95%, -1.37% and -11.78%.
Regarding `Cc1cc(Nc2ccc(F)cc2)nc2nn(Cc3cccc(C#N)c3)c(=O)n12`, the values for the Inhibition with Klebsiella pneumoniae, with Candida albicans and in the test on Cryptococcus neoformans were 10.49%, 2.04% and -10.7%, respectively.
The matching figures for `CCOC(=O)c1ccc(NC(=O)Cn2nc3c(SCc4ccc(Cl)cc4)nccn3c2=O)cc1`: 1.65%, 7.78% and -18.54%.
The corresponding values for `Cc1cccc(CN(c2ccc(Cl)cc2)S(=O)(=O)c2cccn3c(C)nnc23)c1` are 9.48%, 1.95% and -9.68%.
Consider `O=C(Cn1nc2ccc(-c3ccc(Cl)cc3)nn2c1=O)N1CCN(c2ccccc2)CC1`, for which the results for the Inhibition in the test on Klebsiella pneumoniae, in the test on Candida albicans and in the test with Cryptococcus neoformans were -0.57%, -1.89% and -9.03%, respectively.
The matching figures for `Cc1cc(C)cc(NC(=O)CSc2nnc3c(=O)n(-c4ccc(Br)cc4)ccn23)c1`: 11.44%, 6.21% and -22.2%.
The matching figures for `Cc1nnc2c(=O)n(CC(=O)Nc3cccc(Cl)c3)c3ccccc3n12`: 15.43%, -0.29% and -13.95%.
As for `CCN(CCCNC(=O)CCc1nnc2ccc(-c3ccccc3)nn12)c1ccccc1`, the Inhibition was 9.95% in the test with Klebsiella pneumoniae, 3.75% in the test on Candida albicans and -0.38% in the test on Cryptococcus neoformans.
Turning to `O=C(Cn1nc2nc(Nc3ccc(F)cc3)ccn2c1=O)Nc1cc(F)ccc1F`, the Inhibition in the test on Klebsiella pneumoniae is 11.06%; in the test on Candida albicans it was 4.41%; in the test on Cryptococcus neoformans, -6.4%.
On to `CCc1cccc(NC(=O)Cn2nc3ccc(SC4CCCCC4)nn3c2=O)c1`, for which the values for the Inhibition with Klebsiella pneumoniae, with Candida albicans and in the test with Cryptococcus neoformans were 16.99%, 2.91% and -22.11%, respectively.
Turning to `O=c1c2nn(Cc3ccccc3Cl)c(=O)n2ccn1-c1ccccc1`, the Inhibition in the test on Klebsiella pneumoniae is 1.78%; in the test on Candida albicans it was 1.76%; in the test on Cryptococcus neoformans, -8.76%.
On to `Cc1ccc(Oc2nccn3c(=O)n(CC(=O)Nc4cc(F)ccc4F)nc23)cc1`, for which the Inhibition is recorded as 10.7% with Klebsiella pneumoniae, 4.41% in the test on Candida albicans and -11.42% in the test with Cryptococcus neoformans.
On to `O=C(Cn1nc2ccc(SC3CCCCC3)nn2c1=O)Nc1ccc2c(c1)CCC2`, for which the Inhibition in the test with Klebsiella pneumoniae was 11.52%; in the test with Candida albicans, 2.83%; in the test on Cryptococcus neoformans, -22.07%.
For the molecule `CCN(C(=O)Cn1nc2nc(Nc3ccc(F)cc3)ccn2c1=O)c1ccccc1`, the Inhibition with Klebsiella pneumoniae is reported as 8.48%; in the test on Candida albicans, 1.18%; in the test with Cryptococcus neoformans it was -4.45%.
`COc1cccc(CN(c2ccc(F)c(F)c2)S(=O)(=O)c2ccc3nncn3c2)c1`: the results for the Inhibition with Klebsiella pneumoniae, in the test on Candida albicans and in the test on Cryptococcus neoformans were 0.45%, 4.56% and -8.9%, respectively.
Take `COc1cccc(-n2ccn3c(SCc4ccccc4Cl)nnc3c2=O)c1`: the Inhibition with Klebsiella pneumoniae is 8.33%; in the test with Candida albicans, 2.81%; in the test on Cryptococcus neoformans, -13.51%.
For the molecule `CCOc1ccc(NC(=O)Cn2nc3c4cc(-c5ccc(C)c(C)c5)nn4ccn3c2=O)cc1`, the Inhibition in the test with Klebsiella pneumoniae is reported as 8.27%; in the test with Candida albicans, 0.04%; in the test on Cryptococcus neoformans it was -13.03%.
The corresponding values for `O=C(Cn1nc2ccc(-c3ccc(Cl)cc3)nn2c1=O)NC1CCCC1` are 16.69%, 1.09% and -13.05%.
Regarding `CCCCc1ccc(NC(=O)Cn2c(=O)c3nnc(CCC)n3c3ccccc32)cc1`, the Inhibition in the test on Klebsiella pneumoniae is on record as 6.31%; with Candida albicans, 4.08%; in the test on Cryptococcus neoformans, -20.48%.
For `Cc1cccc(NC(=O)CSc2nnc3ccc(C(=O)Nc4cccc(F)c4)cn23)c1C`, the Inhibition with Klebsiella pneumoniae is recorded as -0.74%; in the test on Candida albicans it was 4.11%; with Cryptococcus neoformans, -4.88%.
Take `O=C(Cn1nc2c(Oc3ccccc3)nccn2c1=O)Nc1ccc(Cl)cc1`: the Inhibition in the test with Klebsiella pneumoniae was 8.01%; in the test with Candida albicans, -0.31%; in the test on Cryptococcus neoformans it was -10.29%.
On to `O=C(CSc1nnc2c3cc(-c4ccccc4)nn3ccn12)NCc1ccc(Cl)cc1`, for which the values for the Inhibition in the test on Klebsiella pneumoniae, with Candida albicans and with Cryptococcus neoformans were 14.11%, 6.05% and -28.72%, respectively.
With `O=C(Cn1nc2n(CCc3ccccc3)c(=O)c3ccccc3n2c1=O)Nc1ccc2c(c1)OCO2`, the Inhibition in the test on Klebsiella pneumoniae is 5.15%; in the test with Candida albicans, 15.71%; in the test on Cryptococcus neoformans it was -16.57%.
As to `CCOc1ccc(C(=O)Cn2nc3n(Cc4ccccc4OC)c(=O)c4sccc4n3c2=O)cc1`, the Inhibition is 8.36% in the test with Klebsiella pneumoniae, 6.12% with Candida albicans and -29.81% in the test on Cryptococcus neoformans.
For `CCCCN(C)C(=O)CSc1nnc2c(=O)n(Cc3ccc(F)cc3)ccn12`, the Inhibition is listed as 14.76% in the test with Klebsiella pneumoniae, -0.35% in the test with Candida albicans and -33.57% in the test with Cryptococcus neoformans.
The matching figures for `O=C(CSc1nnc2c3cc(-c4ccc(F)cc4)nn3ccn12)NCCc1ccccc1`: 7.72%, 2.21% and -23.19%.
